Reference: PubChem BioAssay AID1159580 (chemical genetic matrix, 2015)
Among all 5,500 compounds or so, about 2,000 (36%) were called active. Inconclusive results (about 18%) are left out. Rule as the data show it: active = normalized growth mostly below about 0.91 (no sharp cut-off); inconclusive = no clear call, values can overlap the other calls; inactive = mostly above about 0.92. This is one part of the list.

Experiment: chemical genetic growth profiling, strain panel (AID 1159580);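 also: tested at 20 µM; growth read once vehicle control cultures reached saturation at 30 °C; 1 = growth at the plate median or of vehicle wells; lower values mean less growth of the strain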
Details: growth OD

Measured: normalized growth

COc1cc(O)ccc1C(C)=O
inactive: S. cerevisiae deletion strains, locus YJR043C, strain POL32, stronger effect = lower value 0.977 | S. cerevisiae deletion strains, locus YJR066W, strain TOR1, stronger effect = lower value 0.957 | S. cerevisiae deletion strains, locus YJR075W, strain HOC1, stronger effect = lower value 0.966 | S. cerevisiae deletion strains, locus YKL009W, strain mrt4, stronger effect = lower value 0.999 | S. cerevisiae deletion strains, locus YKL068W, stronger effect = lower value 0.974 | S. cerevisiae deletion strains, locus YKL085W, strain MDH1 (second series), stronger effect = lower value 0.986 | S. cerevisiae deletion strains, locus YKL085W, strain MDH1, stronger effect = lower value 0.986 | S. cerevisiae deletion strains, locus YKL160W, strain elf1, stronger effect = lower value 1.02 | S. cerevisiae deletion strains, locus YKL190W, strain CNB1, stronger effect = lower value 0.995 | S. cerevisiae deletion strains, locus YKR001C, strain vps1, stronger effect = lower value 0.975 | S. cerevisiae deletion strains, locus YKR026C, strain gcn3, stronger effect = lower value 1.03 | S. cerevisiae deletion strains, locus YKR091W, strain srl3, stronger effect = lower value 1.02 | S. cerevisiae deletion strains, locus YLL001W, strain dnm1, stronger effect = lower value 1.03 | S. cerevisiae deletion strains, locus YLL026W, stronger effect = lower value 1.01 | S. cerevisiae deletion strains, locus YLL041C, strain sdh2, stronger effect = lower value 1.01 | S. cerevisiae deletion strains, locus YLR027C, strain aat2, stronger effect = lower value 1.01 | S. cerevisiae deletion strains, locus YLR039C, strain RIC1, stronger effect = lower value 0.977 | S. cerevisiae deletion strains, locus YLR058C, strain SHM2, stronger effect = lower value 0.954 | S. cerevisiae deletion strains, locus YLR102C, strain apc9, stronger effect = lower value 0.98 | S. cerevisiae deletion strains, locus YLR113W, strain HOG1, stronger effect = lower value 1.01 | S. cerevisiae deletion strains, locus YLR221C, strain rsa3, stronger effect = lower value 1.03 | S. cerevisiae deletion strains, locus YLR258W, strain gsy2, stronger effect = lower value 1.02 | S. cerevisiae deletion strains, locus YLR262C, strain YPT6 (second series), stronger effect = lower value 1.03 | S. cerevisiae deletion strains, locus YLR262C, strain YPT6, stronger effect = lower value 0.899 | S. cerevisiae deletion strains, locus YLR268W, strain sec22, stronger effect = lower value 1.04 | S. cerevisiae deletion strains, locus YLR320W, strain mms22, stronger effect = lower value 1.03 | S. cerevisiae deletion strains, locus YLR330W, strain CHS5, stronger effect = lower value 0.991 | S. cerevisiae deletion strains, locus YLR342W, strain FKS1 (second series), stronger effect = lower value 1.07 | S. cerevisiae deletion strains, locus YLR342W, strain FKS1, stronger effect = lower value 1.03 | S. cerevisiae deletion strains, locus YLR357W, strain rsc2, stronger effect = lower value 1.01 | S. cerevisiae deletion strains, locus YLR370C, strain arc18, stronger effect = lower value 1.02 | S. cerevisiae deletion strains, locus YLR371W, strain rom2, stronger effect = lower value 0.973 | S. cerevisiae deletion strains, locus YLR384C, strain iki3, stronger effect = lower value 1.05 | S. cerevisiae deletion strains, locus YLR418C, strain cdc73, stronger effect = lower value 0.973 | S. cerevisiae deletion strains, locus YML016C, strain PPZ1, stronger effect = lower value 0.989 | S. cerevisiae deletion strains, locus YML032C, strain rad52, stronger effect = lower value 0.951 | S. cerevisiae deletion strains, locus YML120C, strain ndi1, stronger effect = lower value 1.02 | S. cerevisiae deletion strains, locus YML124C, strain tub3, stronger effect = lower value 0.997 | S. cerevisiae deletion strains, locus YMR058W, strain fet3, stronger effect = lower value 1.03 | S. cerevisiae deletion strains, locus YMR078C, strain ctf18, stronger effect = lower value 0.99 | S. cerevisiae deletion strains, locus YMR125W, strain sto1, stronger effect = lower value 1.03 | S. cerevisiae deletion strains, locus YMR129W, stronger effect = lower value 1.02 | S. cerevisiae deletion strains, locus YMR205C, strain PFK2, stronger effect = lower value 1.04 | S. cerevisiae deletion strains, locus YMR223W, strain ubp8, stronger effect = lower value 0.979 | S. cerevisiae deletion strains, locus YMR231W, strain pep5, stronger effect = lower value 1.01 | S. cerevisiae deletion strains, locus YMR263W, strain SAP30, stronger effect = lower value 0.985 | S. cerevisiae deletion strains, locus YMR307W, strain GAS1, stronger effect = lower value 0.997 | S. cerevisiae deletion strains, locus YNL067W, strain RPL9B, stronger effect = lower value 0.981 | S. cerevisiae deletion strains, locus YNL071W, strain lat1, stronger effect = lower value 1.02 | S. cerevisiae deletion strains, locus YNL153C, strain GIM3, stronger effect = lower value 0.961 | S. cerevisiae deletion strains, locus YNL183C, strain NPR1, stronger effect = lower value 0.968 | S. cerevisiae deletion strains, locus YNL209W, strain ssb2, stronger effect = lower value 1.02 | S. cerevisiae deletion strains, locus YNL233W, strain BNI4, stronger effect = lower value 0.975 | S. cerevisiae deletion strains, locus YNL248C, strain rpa49, stronger effect = lower value 1.02 | S. cerevisiae deletion strains, locus YNL250W, strain rad50, stronger effect = lower value 0.974 | S. cerevisiae deletion strains, locus YNL271C, strain bni1, stronger effect = lower value 0.988 | S. cerevisiae deletion strains, locus YNL298W, strain CLA4, stronger effect = lower value 0.981 | S. cerevisiae deletion strains, locus YNL307C, strain MCK1, stronger effect = lower value 0.992 | S. cerevisiae deletion strains, locus YNL322C, strain KRE1 (second series), stronger effect = lower value 1.02 | S. cerevisiae deletion strains, locus YNR049C, strain mso1, stronger effect = lower value 1.02 | S. cerevisiae deletion strains, locus YNR052C, strain pop2, stronger effect = lower value 0.983 | S. cerevisiae deletion strains, locus YOL012C, strain htz1 1.92 | S. cerevisiae deletion strains, locus YOL147C, strain pex11, stronger effect = lower value 1 | S. cerevisiae deletion strains, locus YOR001W, strain rrp6, stronger effect = lower value 1.01 | S. cerevisiae deletion strains, locus YOR061W, strain CKA2, stronger effect = lower value 0.96 | S. cerevisiae deletion strains, locus YOR069W, strain VPS5, stronger effect = lower value 0.999 | S. cerevisiae deletion strains, locus YOR070C, strain gyp1, stronger effect = lower value 1.02 | S. cerevisiae deletion strains, locus YOR080W, strain dia2, stronger effect = lower value 1.02 | S. cerevisiae deletion strains, locus YOR083W, strain WHI5, stronger effect = lower value 1.03 | S. cerevisiae deletion strains, locus YOR106W, strain vam3, stronger effect = lower value 1.02 | S. cerevisiae deletion strains, locus YOR136W, strain idh2, stronger effect = lower value 0.995 | S. cerevisiae deletion strains, locus YOR144C, strain elg1, stronger effect = lower value 0.986 | S. cerevisiae deletion strains, locus YOR184W, strain ser1, stronger effect = lower value 0.971 | S. cerevisiae deletion strains, locus YOR231W, strain MKK1, stronger effect = lower value 1.02 | S. cerevisiae deletion strains, locus YOR265W, strain rbl2, stronger effect = lower value 1.02 | S. cerevisiae deletion strains, locus YOR270C, strain vph1, stronger effect = lower value 1.04 | S. cerevisiae deletion strains, locus YOR290C, strain snf2, stronger effect = lower value 1.01 | S. cerevisiae deletion strains, locus YOR316C, strain cot1, stronger effect = lower value 0.98 | S. cerevisiae deletion strains, locus YPL051W, strain arl3, stronger effect = lower value 1.02 | S. cerevisiae deletion strains, locus YPL055C, strain LGE1, stronger effect = lower value 0.957 | S. cerevisiae deletion strains, locus YPL078C, strain atp4, stronger effect = lower value 1.02 | S. cerevisiae deletion strains, locus YPL106C, strain sse1, stronger effect = lower value 1.01 | S. cerevisiae deletion strains, locus YPL240C, strain hsp82, stronger effect = lower value 1.01 | S. cerevisiae deletion strains, locus YPL256C, strain CLN2, stronger effect = lower value 1.04 | S. cerevisiae deletion strains, locus YPR119W, strain clb2, stronger effect = lower value 0.984 | S. cerevisiae deletion strains, locus YPR141C, strain kar3, stronger effect = lower value 0.976 | S. cerevisiae deletion strains, locus YPR163C, strain tif3, stronger effect = lower value 0.978 | S. cerevisiae deletion strains, locus YPR167C, strain met16, stronger effect = lower value 0.983 | S. cerevisiae deletion strains, strain wtn01, stronger effect = lower value 1.02 | S. cerevisiae strains, strain wild type, stronger effect = lower value 0.997
